The supplement of paper PMC12669797
Several values for one entry are separate records, joined by “and”; a condition that tells them apart may be missing. Equal entries are not always repeated. ± gives the standard deviation of the averaged measurements.

test system: TOV-21G; assay: cell viability relative to DMSO control (MTS) (fraction of DMSO control); higher = more viable cells / less growth inhibition; conditions: 10 µM; 48 h
Summary of the method: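 A 367-compound […] library was tested at a final concentration of 10 µM on TOV-21G and ES2 clear cell carcinoma cells (5000 cells per well, 96-well plates, pre-grown 24 h), with control wells receiving vehicle only. Following 48 h of exposure, CellTiter 96 AQueous One Solution was used as the manufacturer directs. This MTS assay gives cell viability as a fraction of the vehicle control.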

SMILES	cell viability
CC(C)[C@@H]1NC(=O)[C@H](C)OC(=O)[C@@H](C(C)C)NC(=O)[C@@H](C(C)C)OC(=O)[C@H](C(C)C)NC(=O)[C@H](C)OC(=O)[C@@H](C(C)C)NC(=O)[C@@H](C(C)C)OC(=O)[C@H](C(C)C)NC(=O)[C@H](C)OC(=O)[C@@H](C(C)C)NC(=O)[C@@H](C(C)C)OC1=O [Valinomycin]	0.355
N.N.[Cl][Pt][Cl] [Cisplatin]	1.09
C[C@@H]1C[C@@H]([C@H](O)CC2CC(=O)NC(=O)C2)C(=O)[C@@H](C)C1 [Cycloheximide]	0.373
C[C@H]1CCC/C=C/[C@@H]2C[C@H](O)C[C@H]2[C@H](O)/C=C/C(=O)O1 [brefeldin A]	0.407
C[C@H]1O[C@@H](n2cnc3c(N)ncnc32)C[C@@H]1O [2',5'-dideoxyadenosine]	1.05
O=C1C2CCN(CC2)C1(CO)CO	1.1
CC1=C2C[C@H]3[C@@H](CC=C4C[C@@H](O)CC[C@@]43C)[C@@H]2CC[C@]12O[C@@H]1C[C@H](C)CN[C@H]1[C@H]2C [cyclopamine]	0.927
C#CCN(C)C(C)Cc1ccccc1 (stereo not drawn) [Deprenyl]	1.01
COc1ccc(C[C@H]2NC[C@H](O)[C@H]2OC(C)=O)cc1 [anisomycin]	0.372
C=C(C)[C@H]1Cc2c(ccc3c2O[C@@H]2COc4cc(OC)c(OC)cc4[C@@H]2C3=O)O1 [Rotenone]	0.666
CC(=O)N[C@H]1[C@@H](O[C@@H]2O[C@H](CC(O)[C@H]3O[C@@H](n4ccc(=O)[nH]c4=O)[C@H](O)[C@@H]3O)[C@H](O)[C@H](O)[C@H]2NC(=O)/C=C/CC(C)C)O[C@H](CO)[C@@H](N)[C@@H]1O (stereo partly drawn) [Tunicamycin]	1.03
CC[C@@]1(O)C(=O)OCc2c1cc1n(c2=O)Cc2cc3ccccc3nc2-1 [Camptothecin]	0.267
CC(C)(O)/C=C/C(=O)[C@](C)(O)[C@H]1[C@H](O)C[C@@]2(C)[C@@H]3CC=C4[C@@H](C=C(O)C(=O)C4(C)C)[C@]3(C)C(=O)C[C@]12C [Cucurbitacin I]	0.328
CC(C)(c1ccc(OCC2CO2)cc1)c1ccc(OCC2CO2)cc1 (stereo not drawn)	1.27
COC[C@H]1OC(=O)c2coc3c2[C@@]1(C)C1=C(C3=O)[C@@H]2CCC(=O)[C@@]2(C)C[C@H]1OC(C)=O [Wortmannin]	0.6 ± 0.027
C/C=C(/C)C(=O)O[C@H]1C(C)=C2[C@H]([C@@H]1OC(=O)CCCCCCC)[C@@](C)(OC(C)=O)C[C@H](OC(=O)CCC)[C@@]1(O)[C@H]2OC(=O)[C@@]1(C)O [Thapsigargin]	0.348
COC(=O)C1(OC)CC2OC1(C)n1c3ccccc3c3c4c(c5c6ccccc6n2c5c31)C(=O)N(C)C4 (stereo not drawn)	0.914 and 1.01
C[C@@]1(CO)[C@H](O)CC[C@@]2(C)[C@H]1CC[C@H]1C[C@@H]3C[C@@]12CC[C@]3(O)CO [Aphidicolin]	0.869
N[C@@H]1C[C@H]1c1cc(F)cc(F)c1OCc1ccccc1 [S2101 (LSD1 inhibitor II)]	1.04
CCC1(c2ccc(N)cc2)CCC(=O)NC1=O (stereo not drawn) [Aminoglutethimide]	0.918
NC(=S)N/N=C\c1coc2ccccc2c1=O.[Cl][Cu][Cl] [Akt Inhibitor XI]	0.935
O=C1NC(=O)c2c1c1c3ccccc3n3c1c1c2c2ccccc2n1[C@H]1CC[C@@H]3O1	1.01 and 1.24
C[C@@H]1O[C@@H](O[C@H]2C[C@@H](O)[C@]3(CO)[C@H]4[C@H](O)C[C@]5(C)[C@@H](C6=CC(=O)OC6)CC[C@]5(O)[C@@H]4CC[C@]3(O)C2)[C@H](O)[C@H](O)[C@H]1O [Ouabain]	0.279
